Only some compounds are listed: those with a hit (about 1.6% of all), similar ones and a draw of the others.
EphB4 antag: EphB4-ephrin-B2 interaction antagonism; AID 720; 97,000 tested, 0.15% active; inhibition, % at 7 µM; EphB4 LBD / TNYL-RAW-Alexa532 peptide, fluorescence polarization; P54760;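 active = inhibition above the screen-wide mean inhibition plus 3 SD, cut at about 15% in these data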;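 also: 0% = DMSO wells and 100% = excess unlabeled TNYL-RAW peptide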
PLK1 PBD inh: blocks phosphopeptide binding to human Plk1 polo box domain. P53350. 97,000 tested, 0.13% active. inhibition, %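 (tested at about 20 µM)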. AID 693. Plk1 PBD phosphopeptide binding, fluorescence polarization; in the data active = inhibition above about 34%, passing the limit was not always enough
Target sequence (P53350 whole entry, looked up, the tested form may be a part): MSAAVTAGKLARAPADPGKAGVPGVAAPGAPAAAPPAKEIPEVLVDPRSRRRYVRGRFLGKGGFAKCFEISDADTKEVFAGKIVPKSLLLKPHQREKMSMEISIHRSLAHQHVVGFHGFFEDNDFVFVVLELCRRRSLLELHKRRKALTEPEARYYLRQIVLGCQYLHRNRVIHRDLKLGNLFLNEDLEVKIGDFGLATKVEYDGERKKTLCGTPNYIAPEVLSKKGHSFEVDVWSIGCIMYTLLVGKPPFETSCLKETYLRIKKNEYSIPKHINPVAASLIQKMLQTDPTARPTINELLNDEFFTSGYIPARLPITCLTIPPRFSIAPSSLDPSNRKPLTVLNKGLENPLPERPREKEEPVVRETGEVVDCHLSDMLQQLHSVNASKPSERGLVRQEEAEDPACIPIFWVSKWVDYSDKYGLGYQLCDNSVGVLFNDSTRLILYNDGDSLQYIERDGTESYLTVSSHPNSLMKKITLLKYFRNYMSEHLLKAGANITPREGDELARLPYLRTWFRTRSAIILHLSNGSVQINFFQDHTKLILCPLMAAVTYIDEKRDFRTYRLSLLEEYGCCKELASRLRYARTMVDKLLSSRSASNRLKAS
PLK1 inh: PLK1 (human) kinase inhibition. P53350. recombinant PLK1 kinase, TR-FRET peptide phosphorylation. inhibition, % at 10 µM. 97,000 tested, 0.53% active. AID 619;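 active = inhibition of 50% or more in the single-concentration screen; inactive = inhibition below 50%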;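 also: 0% = DMSO max control and 100% = H-89 dihydrochloride min control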
Smad3 FoxH1 inh: inhibitors of human Smad3 transcription factor binding | P84022 | TR-FRET Smad3/Dy647-FoxH1 peptide binding, europium anti-His | inhibition, % at 25 µM | 88,000 tested, 0.29% active | AID 630;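 active = compounds that reduce the energy-transfer binding signal between the protein and its labelled peptide by more than half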;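 also: 0% = Smad3 plus labelled peptide maximal FRET and 100% = peptide-only background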
FAK blocker: inhibitors of human focal adhesion kinase; biochemical FAK kinase activity assay; 97,000 tested, 0.84% active; inhibition, %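 (tested at 7 µM)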; AID 727;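 also: 0% = DMSO and 100% = reference compound high control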
PLK1 confirm: confirmation of human PLK1 kinase inhibitors. shares compounds with PLK1 inh. recombinant PLK1 kinase, TR-FRET peptide phosphorylation. inhibition, % at 10 µM. 210 tested, 20% active. AID 744;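 active = inhibition at or above 50% in each of two repeat confirmation tests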;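 also: 0% = DMSO max control and 100% = H-89 kinase-blocked min control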
Plk1 interf: Plk1 assay compound interference counter-screen hit | shares compounds with PLK1 inh | 210 tested, under 10 active | Plk1 TR-FRET assay interference, compound added post-reaction | inhibition (interference), % at 10 µM;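 active = both duplicate runs show 50% or greater inhibition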;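 also: 0% = DMSO max control and 100% = H-89 min control inhibited reaction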
PBD redox DR: redox cycling H2O2 generation counter-screen for Plk1 PBD | shares compounds with PLK1 PBD inh | DTT | EC50, µM | 120 tested, under 10 active | AID 876; call rule not given here
FAK inh conf: confirmation of human focal adhesion kinase (FAK) inhibitors; inhibition, % at 7 µM; shares compounds with FAK blocker; 750 tested, 28% active; FAK kinase biochemical inhibition assay
* hit, by the source's call; . = not tested or not shown; [ ] = remark or other dose. Rule as the data show it, unless noted: active = inhibition above about 19%; inactive = the rest.

SMILES	EphB4 antag	PLK1 PBD inh	PLK1 inh	Smad3 FoxH1 inh	FAK blocker	others
CN(C)[C@@H]1C(=O)C(C(N)=O)=C(O)[C@]2(O)C(=O)C3=C(O)c4c(O)cccc4[C@](C)(O)[C@H]3C[C@@H]12	.	.	.	96*	.
COc1cc2c(cc1OC)[C@@]13CCN4C=C5CCO[C@H]6CC(=O)N2[C@H]1[C@H]6[C@H]5C[C@H]43	.	.	.	9	.
CCn1c(O)c(C=Nc2ccc(N3CCOCC3)cc2)c(=O)n(CC)c1=S	16*	1	-4	.	7
Cc1c(C(=O)N2CCC3(CC2)OCCO3)oc2ccccc12	-2	-20	-7	0	0
O=C(O)CN1CCN(CC(=O)O)CC(=O)[O][Hg][O]C(=O)C1	.	.	.	0	.
COc1ccc(C(=O)O[C@@H]2CC[C@@]3(C)[C@@H]4CC[C@@H]5[C@@]6(O)C[C@@H](O)[C@@]7(O)[C@@H](CN8C[C@H](C)CC[C@H]8[C@]7(C)O)[C@]6(O)C[C@@]53O[C@@]42O)cc1OC	.	.	.	20	.
C1C[C@@H]2CN(CCCN3CCOCC3)[C@H](C1)O2	.	.	.	4	.
COc1ccc(OCC(=O)Nc2ccc(Cl)cc2C(=O)c2ccccc2)cc1	-3	-15	-3	.	25*	FAK inh conf=-1
CCCNC(=O)c1c(N)n(CC2CCCO2)c2nc3ccccc3nc12 (stereo not drawn)	5	8	-4	61*	15
COc1ccc(Cn2c(N)c(C(=O)NCc3ccco3)c3nc4ccccc4nc32)cc1	8	-19	55*	4	3
CN(C)C(=O)Oc1ccc(-c2nnco2)cc1	3	-8	78*	8	-5	PLK1 confirm=-11;Plk1 interf=-58
C[C@H]1CCCC(=O)CCC/C=C/c2cc(O)cc(O)c2C(=O)O1	-1	3	-20	3	35*	FAK inh conf=31*
CCOC(=O)c1c(N)n(Cc2ccco2)c2nc3ccccc3nc12	4	3	-17	1	3
O=C(O)C[C@H]1OCC=C2CN3CC[C@]45C6=CC(=O)C(=O)C([N+](=O)[O-])=C6N[C@H]4[C@H]1[C@H]2C[C@H]35	.	.	.	58*	.
O=C(CSc1ccccc1)N1CCC2(CC1)OCCO2	-3	14	-10	-1	0
Cn1c(=O)cc(SCC(=O)N2CCC3(CC2)OCCO3)c2ccc(Cl)cc21	3	-3	-15	56*[fluorescence artefact?]	-3
Cc1c(C(=O)N2CCC3(CC2)OCCO3)oc2ccc(S(=O)(=O)N3CCOCC3)cc12	8	-15	-3	67*	-1
O=C(O)C[SH+]CC(=O)O.O=C(O)C[SH+]CC(=O)O.[Cu]	.	.	.	14	.
CCN1/C(=C\C=C\C2=[N+](CC)c3ccccc3C2(C)C)C(C)(C)c2ccccc21	-88	-77	53*	0	-1
Nc1nc(N)c(N=Nc2ccc([As](=O)(O)O)c(O)c2)c(N)n1	.	.	.	84*	.
C[C@@H]1O[C@H](O[C@H]2C[C@@H](O)[C@]3(CO)[C@@H]4[C@@H](O)C[C@]5(C)[C@@H](C6=CC(=O)OC6)CC[C@@]5(O)[C@H]4CC[C@@]3(O)C2)[C@@H](O)[C@H](O)[C@H]1O	.	.	.	1	.
C[C@]12CC[C@H](O)C[C@@H]1CC[C@H]1[C@H]2CC[C@@]2(C)[C@H](C3=CC(=O)OC3)[C@H](O)C[C@]12O	.	.	.	16	.
CCNC(C)(C)[C@@H](SS)c1ccc(Br)cc1	.	.	.	96*	.
CC(=O)O/C(=C1\C[C@@H]2[C@H]3CC=C4C[C@@H](OC(C)=O)CC[C@]4(C)[C@@H]3CC[C@@]2(C)C1=O)C(F)(F)F	.	.	.	9	.
C/C(N[O-])=C(\C)[N+]([O-])=[Rh][Cl].CC(=N\[O-])/C(C)=N/[O-].c1ccc([PH+](c2ccccc2)c2ccccc2)cc1	.	.	.	-1	.
SMILES	EphB4 antag	PLK1 PBD inh	PLK1 inh	Smad3 FoxH1 inh	FAK blocker	others
C[C@@H]1O[C@H](OC2[C@@H](O)[C@H](O)C(O)[C@H](O)[C@H]2O)[C@@H](N)C[C@H]1N=C(N)C(=O)O (stereo partly drawn)	.	.	.	4	.
CC[C@]1(OC(=O)CN)C(=O)OCc2c1cc1n(c2=O)Cc2cc3ccccc3nc2-1	.	.	.	23	.
CN(C)CS/C(N)=N/[C@H](O)C(Cl)(Cl)Cl	.	.	.	54*	.
CC(C)=C[C@H]1[C@H](C(=O)OCc2cc3c(cc2Cl)OCO3)C1(C)C	.	.	.	-3	.
Nc1cc[c]([Hg])cc1.Nc1nc2c(ncn2[C@H]2O[C@H](CO)[C@@H](O)[C@@H]2O)c(=[SH+])[nH]1	.	.	.	73*	.
CC1=C(C(=O)N2CCC3(CC2)OCCO3)C2(CCC(C)CC2)OC1=O (stereo not drawn)	20*	-14	-13	4	7
O=C(NCC1CC1)[C@@H]1C2c3ccccc3C(c3ccccc32)[C@@H]1C(=O)O	.	.	.	10	.
CCCCn1c(NC(=O)c2ccco2)c(C(=O)OCC)c2nc3ccccc3nc21	8	-11	0	42	27*	FAK inh conf=0
Cc1ccc(-n2c(O)c(C=NCCN3CCOCC3)c(=O)[nH]c2=O)cc1	-5	44*	-34	0	0	PBD redox DR=>50
CCn1c(O)c(C=Nc2ccc(N3CCOCC3)c(Br)c2)c(=O)n(CC)c1=S	0	-35	-6	.	3
COC1=C(C)C(=O)c2c(c(COC(N)=O)c3n2C[C@@H]2[C@H]3N2C)C1=O (stereo partly drawn)	.	.	.	11	.

Bioassay records from PubChem BioAssay.
